High-throughput results from PubChem.
CYP2C19 inhib – blockers of cytochrome P450 2C19 activity – biochemical, luminescence, ADME assay, primary screen. P33261. CYP2C19 Supersomes, luciferin-H EGE luminescence, 30 min. inhibition, % at 5 µM. actives 21% (n = 96,000);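 active = CYP2C19 inhibition above a set limit at 5 µM in the primary screen, cut at about 50% in these data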;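 also: plate controls were negative control wells for no effect and 2.5 mM tranylcypromine positive control for full effect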
CYP2C9 act – human CYP2C9 activators, primary screen, biochemical, luminescence. Cytochrome P450 2C9 (Homo sapiens), P11712. actives 1.4% (n = 96,000). AID 1024, 2008. recombinant CYP2C9, luciferin-H conversion; stronger effect = higher value; factor 1 = untreated enzyme, 0 = blocked. activation factor at 5 µM;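 active = activation factor of 2 or more for CYP2C9 at a 5 µM dose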;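 also: 0 = sulfaphenazole-blocked wells and 1 = vehicle-only wells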
sEH activator – soluble epoxide hydrolase activators, primary screen, biochemical, human sEH. purified human sEH enzymatic activity, activator screen. AID 717, 2007. actives 0.04% (n = 91,000). activation, % at 2 µM. Bifunctional epoxide hydrolase 2 (Homo sapiens), P34913; in the data active = activation above about 37%
Target sequence (P34913 whole entry, looked up): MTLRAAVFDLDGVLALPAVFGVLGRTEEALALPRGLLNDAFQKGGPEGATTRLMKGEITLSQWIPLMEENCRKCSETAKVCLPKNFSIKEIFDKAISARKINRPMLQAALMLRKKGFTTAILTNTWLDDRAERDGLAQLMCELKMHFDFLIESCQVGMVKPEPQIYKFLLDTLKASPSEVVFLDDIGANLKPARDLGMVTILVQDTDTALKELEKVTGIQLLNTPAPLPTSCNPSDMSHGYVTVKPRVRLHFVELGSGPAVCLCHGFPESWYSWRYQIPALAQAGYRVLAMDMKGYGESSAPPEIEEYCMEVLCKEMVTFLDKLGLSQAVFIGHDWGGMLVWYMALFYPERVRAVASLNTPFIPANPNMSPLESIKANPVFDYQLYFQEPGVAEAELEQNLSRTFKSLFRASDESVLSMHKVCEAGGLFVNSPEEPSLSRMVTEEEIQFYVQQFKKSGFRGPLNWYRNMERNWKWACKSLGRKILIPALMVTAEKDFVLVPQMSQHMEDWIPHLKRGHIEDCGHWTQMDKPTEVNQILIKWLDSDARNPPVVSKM
sEH inh – soluble epoxide hydrolase inhibitors, primary screen, biochemical, human sEH | inhibition, % at 2 µM | Bifunctional epoxide hydrolase 2 (Homo sapiens), P34913 | recombinant human sEH enzymatic activity assay | AID 707, 2007 | actives 0.34% (n = 91,000); in the data active = inhibition above about 80%
CYP2C9 inh – blockers of cytochrome P450 2C9 activity – biochemical, luminescence, ADME assay, primary screen; P11712; CYP2C9 Supersomes, luciferin-H conversion; inhibition, % at 5 µM; actives 20% (n = 96,000); AID 777, 2007;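 active = blocking of liver enzyme CYP2C9 beyond about 50% at 5 µM, limit read from the data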
CYP2C19 activ – human CYP2C19 activators, primary screen, biochemical, luminescence | Cytochrome P450 2C19 (Homo sapiens), P33261 | recombinant CYP2C19, luciferin-H EGE luminescence; stronger effect = higher value; 0 = fully inhibited enzyme, 1 = untreated enzyme | activation factor at 5 µM | 96,000 tested, under 10 active;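 active = activation factor of at least 2 at 5 µM in the primary screen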;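 also: 0 = wells with 2.5 mM tranylcypromine and 1 = vehicle-only wells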
* hit, by the source's call. The list is not random: actives were taken first. Their share in the collection is about 27%.

How did CC(C)c1nnc(SCC(=O)NCCC2=CCCCC2)n1N do in these assays?
CYP2C19 inhib: 17; CYP2C9 act: 0.4; sEH activator: -1; sEH inh: 3; CYP2C9 inh: 60*; CYP2C19 activ: 0.8

What do the screens show for `CCOc1ccc(N/C(C)=C/C(=O)c2ccc(C)o2)cc1`?
CYP2C19 inhib: 52*; CYP2C9 act: 0.8; sEH activator: -4; sEH inh: 4; CYP2C9 inh: 21; CYP2C19 activ: 0.5

How did COc1ccc(NC(=O)N[C@@H](CCSC)C(=O)O)cc1Cl do in these assays?
CYP2C19 inhib: 14; CYP2C9 act: 1; sEH activator: 11; sEH inh: -12; CYP2C9 inh: -1; CYP2C19 activ: 0.9

What do the screens show for `O=C(c1ccc2c(c1)N(Cc1ccccc1)CCS2)N1CCCCC1`?
CYP2C19 inhib: 17; CYP2C9 act: 0.9; sEH activator: -10; sEH inh: 12; CYP2C9 inh: 14; CYP2C19 activ: 0.8

How did COC(=O)c1[nH]c2ccccc2c1NC(=O)CN1CCN(c2cccc(Cl)c2)CC1 do in these assays?
CYP2C19 inhib: 6; CYP2C9 act: 1.4; sEH activator: 7; sEH inh: -9; CYP2C9 inh: -40; CYP2C19 activ: 0.9

Results for Cc1cc(C)nc(NCC(O)CNc2ccccc2C)n1 (configuration not stated) ?
CYP2C19 inhib: 19; CYP2C9 act: 0.9; sEH activator: 8; sEH inh: -4; CYP2C9 inh: 7; CYP2C19 activ: 0.8

Results for CC(C)CNC(=O)NC(=O)CSc1nc2ccccc2n1CC(C)C ?
CYP2C19 inhib: 47; CYP2C9 act: 1.1; sEH activator: 5; sEH inh: -4; CYP2C9 inh: -8; CYP2C19 activ: 0.5

Results for COC(=O)NCC(c1cccnc1)N1CCOCC1 (configuration not stated) ?
sEH activator: -7; sEH inh: 6

What do the screens show for `CC(=O)Nc1ccc(NC(=O)CN(c2ccc(F)cc2)S(=O)(=O)c2ccc3c(c2)OCCO3)cc1`?
CYP2C19 inhib: 15; CYP2C9 act: 0.7; sEH activator: -6; sEH inh: 5; CYP2C9 inh: 30; CYP2C19 activ: 0.9

What do the screens show for `CN(C)S(=O)(=O)c1ccc(NC(=O)COC(=O)c2ccccn2)cc1`?
CYP2C19 inhib: -3; CYP2C9 act: 1.1; sEH activator: -4; sEH inh: 2; CYP2C9 inh: -8; CYP2C19 activ: 1

Results for CC(=O)N(Cc1ccc(F)cc1)C1=C(NCCc2ccccc2)C(=O)c2ccccc2C1=O ?
CYP2C19 inhib: 99*; CYP2C9 act: 0; sEH activator: -10; sEH inh: 7; CYP2C9 inh: 95*; CYP2C19 activ: 0

Results for CCOC(=O)c1ccccc1NC(=O)Cn1cnc2c(oc3ccccc32)c1=O ?
CYP2C19 inhib: 15; CYP2C9 act: 0.6; sEH activator: 1; sEH inh: -3; CYP2C9 inh: 43; CYP2C19 activ: 0.8

What do the screens show for `COc1ccc(-c2nc3ccccc3c(=O)n2CCCN2CCOCC2)cc1`?
CYP2C19 inhib: 90*; CYP2C9 act: 0.9; sEH activator: 2; sEH inh: -3; CYP2C9 inh: 7; CYP2C19 activ: 0.1

Results for COc1ccc(C2Nc3ccccc3C(=O)N2c2ccc(C)cc2)cc1Cn1cc([N+](=O)[O-])cn1 (configuration not stated) ?
CYP2C19 inhib: 46; CYP2C9 act: 0.1; sEH activator: -4; sEH inh: 6; CYP2C9 inh: 90*; CYP2C19 activ: 0.5

What do the screens show for `O=C(Cc1ccccc1)NCC(=O)OCC(=O)c1ccc(OC(=O)c2ccccc2)cc1`?
CYP2C19 inhib: 1; CYP2C9 act: 0.8; sEH activator: -14; sEH inh: 13; CYP2C9 inh: 15; CYP2C19 activ: 1

What do the screens show for `Cc1c(Cl)cccc1N1CC(C(=O)Nc2nccs2)CC1=O` (configuration not stated)?
CYP2C19 inhib: 38; CYP2C9 act: 1.1; CYP2C9 inh: -14; CYP2C19 activ: 0.6

How did COCc1cc(C)nc(SCC(=O)Nc2ccc3c(c2)OCO3)c1C#N do in these assays?
CYP2C19 inhib: 76*; CYP2C9 act: 0.8; sEH activator: -26; sEH inh: 25; CYP2C9 inh: 22; CYP2C19 activ: 0.2

Results for Cc1nc2sc(C(c3cccc(F)c3)N3CCCC(C)C3)c(O)n2n1 (configuration not stated) ?
CYP2C19 inhib: 12; CYP2C9 act: 1.2; sEH activator: -4; sEH inh: 7; CYP2C9 inh: -21; CYP2C19 activ: 0.9

What do the screens show for `O=C(c1ccc(S(=O)(=O)N2CCOCC2)cc1)N(Cc1ccco1)Cc1cccs1`?
CYP2C19 inhib: 18; CYP2C9 act: 0.6; sEH activator: -9; sEH inh: 11; CYP2C9 inh: 42; CYP2C19 activ: 0.8

What do the screens show for `CCc1ccc(CN(C)CCc2ccccn2)cc1`?
CYP2C19 inhib: 89*; CYP2C9 act: 0.8; CYP2C9 inh: 21; CYP2C19 activ: 0.1

Results for Cc1ccc(Cn2ccc(NC(=O)CCSc3nc(-c4ccco4)cc(C(F)(F)F)n3)n2)cc1 ?
CYP2C19 inhib: 81*; CYP2C9 act: 0.1; sEH activator: 10; sEH inh: -10; CYP2C9 inh: 93*; CYP2C19 activ: 0.2

How did Cc1onc(-c2ccccc2Cl)c1C(=O)Nc1ccc(-c2cn3cccnc3n2)cc1 do in these assays?
CYP2C19 inhib: -8; CYP2C9 act: 1.1; sEH activator: -12; sEH inh: 11; CYP2C9 inh: -8; CYP2C19 activ: 1.1

Results for C/C(N)=C(/C#N)C(=O)CSc1nnnn1-c1ccc(C)cc1C ?
CYP2C19 inhib: 100*; CYP2C9 act: 0.7; CYP2C9 inh: 31; CYP2C19 activ: 0

How did CCN=C(NCC)SC1CC(=O)N(c2cccc(OC)c2)C1=O (configuration not stated) do in these assays?
CYP2C19 inhib: 79*; CYP2C9 act: 2.1*; CYP2C9 inh: -110; CYP2C19 activ: 0.2

Results for Cc1ccc(C2CCN(C(=O)Nc3ccccc3)C2)cc1 (configuration not stated) ?
CYP2C19 inhib: 60*; CYP2C9 act: 0.7; CYP2C9 inh: 30; CYP2C19 activ: 0.4

Results for CCN(CCCNC(=O)CN(C)S(=O)(=O)c1cccc2nsnc12)c1ccccc1 ?
CYP2C19 inhib: 37; CYP2C9 act: 0.3; CYP2C9 inh: 74*; CYP2C19 activ: 0.6
